Where “and” joins values, the source holds several entries; their conditions need not be identical. Equal entries are not always repeated. Where two headings read alike, the source gives them in different places.
Columns and labels:
[1] = test system: DDR2; details: concentration: 1 μM, replicates: in singlicate, n = 1
[2] = test system: T1, DLK; details: concentration: 1 μM, replicates: in singlicate, n = 1
T1 construct: gene MAP3K12

[3] = test system: T2, DMPK2; details: concentration: 1 μM, replicates: in singlicate, n = 1
T2 construct: gene CDC42BPG

[4] = test system: DMPK; details: concentration: 1 μM, replicates: in singlicate; n = 1
[5] = test system: T3, DRAK1; details: concentration: 1 μM, replicates: in singlicate; n = 1
T3 construct: gene STK17A

[6] = test system: T4, DRAK2; details: concentration: 1 μM, replicates: in singlicate, n = 1
T4 construct: gene STK17B

[7] = test system: DYRK1A; details: concentration: 1 μM, replicates: in singlicate; n = 1
[8] = test system: DYRK1B; details: concentration: 1 μM, replicates: in singlicate, n = 1
[9] = test system: DYRK2; details: concentration: 1 μM, replicates: in singlicate; n = 1
[10] = test system: EGFR; details: concentration: 1 μM, replicates: in singlicate, n = 1
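Also: KINOMEscan kinase panel screen.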

SMILES | %Inh [1] [%] | %Inh [2] [%] | %Inh [3] [%] | %Inh [4] [%] | %Inh [5] [%] | %Inh [6] [%] | %Inh [7] [%] | %Inh [8] [%] | %Inh [9] [%] | %Inh [10] [%] | %Inh ([1]; 1 µM) | %Inh ([2]; 1 µM) | %Inh ([3]; 1 µM) | %Inh ([6]; 1 µM) | %Inh ([8]; 1 µM) | %Inh ([10]; 1 µM)
COc1ccc(NC(=O)Nc2ccc(C)c(-c3ccc(C(=O)Nc4ccncc4)cc3)c2)cc1 [GSK1398475] | 44 | 0 | 6 | 0 | 5 | 8 | 2 | 0 | 6 | 33 | – | – | – | – | – | –
COc1ccc(-c2nc3n(c2-c2ccncc2)CCC3)cc1 [SKF-104493] | – | – | – | 0 | 0 | – | 0 | – | 0 | – | 31% and 51% | 0% and 20% | 0% and 15% | 2% and 0% | 0% and 5% | 0% and 15%
FC(F)(F)c1ccc(-c2cc(-c3c[nH]nc3-c3ccccn3)ccn2)cc1 [GW599550] | 17 | 41 | 0 | 4 | 10 | 0 | 10 | 23 | 0 | 18 | – | – | – | – | – | –
FC(F)(F)c1ccc(-c2nn3ncccc3c2-c2ccnc(Nc3cccc(C(F)(F)F)c3)n2)cc1 [GW828205] | 25 | 7 | 0 | 7 | 0 | 18 | 0 | 41 | 31 | 11 | – | – | – | – | – | –
Fc1cccc(COc2ccc(Nc3ncnc4sc(-c5ccc[nH]5)cc34)cc2Cl)c1 [GW707818] | 21 | 40 | 0 | 0 | 3 | 0 | 0 | 38 | 8 | 100 | – | – | – | – | – | –
CCn1c(-c2ccncc2)nc2cnccc21 [SB-735216] | 7 | 0 | 0 | 0 | 0 | 2 | 4 | 2 | 17 | 0 | – | – | – | – | – | –
O=c1cc(N2CCOCC2)nc2n(Cc3cccc(Cl)c3)ccn12 [GSK2296823] | 0 | 0 | 0 | 0 | 0 | 0 | 28 | 0 | 9 | 20 | – | – | – | – | – | –
O=C(Nc1n[nH]c2nc(-c3ccco3)c(Br)cc12)c1ccc(CN2CCCC2)cc1.O=C(O)[C@H](O)[C@@H](O)C(=O)O [SB-742352] | 0 | 0 | 0 | 0 | 42 | 20 | 0 | 0 | 14 | 8 | – | – | – | – | – | –
Cn1cc(-c2ccc3c(c2)CCN3C(=O)Cc2cccc(C(F)(F)F)c2)c2c(N)ncnc21 [GSK2606414] | 74 | 23 | 0 | 30 | 3 | 0 | 16 | 0 | 27 | 20 | – | – | – | – | – | –
O=C(NCCCN1CCCC1=O)c1cnc(NCc2cc(Cl)ccc2Cl)nc1NC1CCNCC1 | 0 | 0 | 0 | 0 | 0 | 16 | 0 | 0 | 0 | 20 | – | – | – | – | – | –
CSc1ccc(NC2=C(c3ccccc3Cl)C(=O)NC2=O)cc1 [SB-342411] | 0 | 0 | 0 | 0 | 0 | 0 | 67 | 78 | 3 | 18 | – | – | – | – | – | –
Cc1ccc(O)cc1Nc1cc(C(F)(F)F)nc2ccc(-c3ccncc3)cc12 [GW630823] | 0 | 0 | 4 | 0 | 21 | 11 | 0 | 7 | 0 | 15 | – | – | – | – | – | –
CN1CCC(n2cnc(-c3ccc(F)cc3)c2-c2ccnc(NC3CCNCC3)n2)CC1 [SB-229482] | 0 | 0 | 18 | 22 | 0 | 0 | 0 | 23 | 6 | 17 | – | – | – | – | – | –
Fc1cccc(COc2ccc(Nc3ncnc4cc[nH]c34)cc2Cl)c1 | 0 | 0 | 16 | 1 | 55 | 6 | 8 | 25 | 22 | 100 | – | – | – | – | – | –
COc1ccc(Nc2nccc(N3CCC(NC(=O)Nc4ccc5c(c4)OCO5)C3)n2)cc1 (stereo not drawn) [GSK1379745] | 21 | 35 | 20 | 0 | 0 | 0 | 8 | 5 | 7 | 25 | – | – | – | – | – | –
Cc1ccc(NC(=O)c2cccc(C#N)c2)cc1-c1ccc(C(=O)Nc2ccncc2)cc1 [GSK1398463] | 82 | 0 | 6 | 0 | 0 | 1 | 31 | 19 | 19 | 36 | – | – | – | – | – | –
CNc1nccc(-c2c(-c3ccc(F)cc3)ncn2C2CCN(C)CC2)n1 [SB-222903] | 58 | 0 | 21 | 1 | 0 | 0 | 0 | 0 | 0 | 8 | – | – | – | – | – | –
Cn1ccc2ncnc(Oc3ccc(NC(=O)Nc4cccnc4)c(Cl)c3)c21 | 90.7 | 0 | 0 | 0 | 8 | 2 | 0 | 33 | 14 | 20 | – | – | – | – | – | –
Nc1nc(-c2ccccn2)c(-c2ccnc3ccccc23)s1 [GW548057] | 33 | 45 | 10 | 0 | 0 | 3 | 1 | 0 | 9 | 16 | – | – | – | – | – | –
CSc1nn2c(=O)cc(N3CCOCC3)nc2n1Cc1cccc(Cl)c1Cl [GSK2347225] | 0 | 100 | 16 | 12 | 4 | 0 | 19 | 23 | 8 | 39 | – | – | – | – | – | –
C[C@@H]1CCN(C(=O)CO)C[C@@H]1N(C)c1ncnc2[nH]ccc12 | 0 | 0 | 0 | 8 | 3 | 13 | 0 | 0 | 0 | 1 | – | – | – | – | – | –
